Source: the supplement of paper PMC9694430

test system: LOC_OS01G10900-cb004; experiment: thermal shift delta Tm vs DMSO control; higher = stronger stabilization (binding); details: 12.5 µM; protein concentration 2 µM
Outline: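 Compounds dissolved in DMSO were added to purified rice kinase domain constructs, which had been expressed in E. coli, for differential scanning fluorimetry. Each well held 19.5 μl of 2 μM kinase in 100 mM potassium phosphate pH 7.5, 150 mM NaCl, 10% glycerol and 5 × SYPRO Orange. Fluorescence was followed from 25°C to 95°C at a rate of 0.05°C/s. Shifts in Boltzmann-fitted melting temperature are triplicate means relative to DMSO-only protein.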

Row | SMILES | thermal shift delta Tm [°C]
1 | O=C1NC(=O)C(=Cc2ccc(-c3ccc(F)cc3)o2)S1 (stereo in doubt) | 0.58
2 | CONC(=O)c1ccccc1Nc1cc(Nc2cc(C)nn2C(C)C)ncc1Cl | 0.57
3 | O=C(O)c1ccc2c3c1cccc3c(=O)n1c3ccccc3nc21 | 0.69
4 | OC1CCC(Oc2cccc3cnc(Nc4ccc5nc[nH]c5c4)nc23)CC1 (stereo not given) | 1.42
5 | CN1CCN(Cc2ccc(-c3cnc4[nH]cc(-c5ccc6[nH]ccc6c5)c4c3)cc2)CC1 | 4.45
6 | Cc1cc(N2CCOCC2)cc2[nH]c(-c3c(NC[C@@H](O)c4cccc(Cl)c4)cc[nH]c3=O)nc12 | -0.47
7 | S=C(NCc1ccc2c(c1)OCO2)N1CCN(c2ncnc3c2oc2ccccc23)CC1 [Amuvatinib (MP-470)] | 0.77
8 | COc1cc2c(N3CCN(C(=O)Nc4ccc(OC(C)C)cc4)CC3)ncnc2cc1OCCCN1CCCCC1 [Tandutinib (MLN518)] | 0.43
9 | COc1cc(-c2cc(-c3ccc(N4CCNCC4)cc3)cnc2C)cc(OC)c1OC | 1.13
10 | O=C(Nc1ccc(OC(F)(F)F)cc1)c1sccc1NCc1ccnc2ccccc12 | 0.51
11 | Cc1nc2ccc(-n3ncc(C(=O)c4cc5ccccc5[nH]4)c3N)cc2[nH]1 | 0.9
12 | CC(C)n1ncnc1-c1cn2c(n1)-c1ccc(O[C@@H](C)C(N)=O)cc1OCC2 | 0.08
13 | O=C(O)[C@]1(Cc2cccc(Nc3nccs3)n2)CC[C@@H](Oc2cccc(Cl)c2F)CC1 | 3.48
14 | O=C(O)CCC(=O)Nc1ccc(Br)cn1 [Bikinin] | -0.24
15 | CCOc1cc2ncc(C#N)c(Nc3ccc(OCc4ccccn4)c(Cl)c3)c2cc1NC(=O)/C=C/CN(C)C [Neratinib (HKI-272)] | 1
